Reference: PubChem BioAssay AID504332 (National Center for Advancing Translational Sciences (NCATS), 2011)
Among all 350,000 compounds or so, about 31,000 (8.9%) were called active. Inconclusive results (about 15%) are left out. This excerpt belongs to a sample that is enriched for actives. Unmarked numbers belong to inactive results. Calls follow the shape of the dose curve; as a rule, active = well fitted inhibition curve with a large enough effect; inconclusive = small, poorly fitted or top-dose-only effect; inactive = no such curve, though single readings can be large or run the other way.

These compounds were tested against Histone-lysine N-methyltransferase EHMT2 (Homo sapiens) (UniProt Q96KQ7) (assay: qHTS Assay for Inhibitors of Histone Lysine Methyltransferase G9a). Conditions: G9a H3K9 monomethylation, AlphaScreen, 2 h; series mostly up to 59 µM; activity, negative = inhibition: at the top concentration.
Procedure, shortened: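 Enzyme 20 nM + cpd, 15 min RT; add b-H3K9 pep 500 nM / SAM 20 uM; 2 h RT; anti-H3K9me1 Ab 0.5 ug/mL + SA donor / anti-rabbit acceptor beads 20 ug/mL each, 10 min; AlphaScreen read.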
% is scaled to controls: 0 for no effect and ±100 for the full control effect; potency is read from the fitted curve at half-maximal effect.
Also: nearly all actives have a fitted effect of over 75% in size.

Sequence of Histone-lysine N-methyltransferase EHMT2 (Homo sapiens) (Q96KQ7 913-1193 limits assumed): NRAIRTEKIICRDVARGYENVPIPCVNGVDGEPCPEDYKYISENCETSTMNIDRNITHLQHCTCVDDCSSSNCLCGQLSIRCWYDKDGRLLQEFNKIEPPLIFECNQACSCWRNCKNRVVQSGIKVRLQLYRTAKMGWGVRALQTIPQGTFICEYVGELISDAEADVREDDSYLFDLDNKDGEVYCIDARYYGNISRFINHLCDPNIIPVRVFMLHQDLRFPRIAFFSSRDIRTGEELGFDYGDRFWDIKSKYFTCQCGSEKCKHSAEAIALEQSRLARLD

Row | Compound | activity, negative = inhibition | Potency
1 | COc1ccc(CCNC(=O)c2cc(=O)c3c(C)cc(C)cc3o2)cc1OC | -8.8% | 
2 | COc1ccc(OC)c(-c2noc(N3CCN(c4cc(Cl)ccc4C)CC3)n2)c1 | -5.88% | 
3 | CN1CCN(C(CNC(=O)c2ccccc2F)c2ccc3c(c2)OCO3)CC1 (configuration not stated) | -31.5% | 
4 | Cc1cccc(NC(=O)CSc2nc3c([nH]c4ccccc43)c(=O)n2-c2cc(C)cc(C)c2)c1 | 2.1% | 
5 | Cc1ccccc1CNC(=O)c1cccc(NC(=O)c2nsc3ccccc23)c1 |  | inactive
6 | CCOC(=O)c1ccc(NC(=O)C2CC(=O)N(c3ccc(C(C)C)cc3)C2)cc1 (configuration not stated) | -25.6% | 
7 | CCOC(=O)CNC(=O)N1c2ccccc2Sc2ccccc21 | 20.2% [at 102 µM] | 
8 | CCOc1cc(NC(=S)NCc2ccco2)c(OCC)cc1NC(=O)c1ccco1 | 3.75% [at 102 µM] | 
9 | Cc1ccc(Cn2c(=O)n(-c3ccc(C)cc3)c(=O)c3c2c2cc(C)ccc2n3C)cc1 | -5.57% | 
10 | CC(C)c1nc(SCC(=O)Nc2cccc(C(=O)O)c2)c2c3c(sc2n1)CCCC3 | -2.84% [at 102 µM] | 
11 | Cc1cccnc1CC(C)NC(=O)c1cc(COc2cncc(Cl)c2)on1 (configuration not stated) | 49.6% [at 102 µM] | 
12 | Cc1cc2nc(C)n(CCCNC(=O)Nc3ccccc3)c2cc1C | 11.2% | 
13 | O=C(c1ccc[nH]c1=S)N1CCN(S(=O)(=O)c2ccc(Br)cc2Cl)CC1 |  | 8.91 µM (active)
14 | COc1ccc(Cl)cc1S(=O)(=O)N1CCC(O)(c2ccc(Cl)cc2)CC1 | 39.4% | 
15 | Cc1ccc2c(c1)N(C(=O)CCC(=O)NCc1ccccc1F)CC(C)O2 (configuration not stated) | -28.8% | 
16 | CCOC(=O)c1sc(NC(=O)CSc2nc(C)cc(C(F)(F)F)n2)c(C#N)c1C |  | 11.2 µM (active)
17 | CCC1C/C(=C/c2cccs2)C(=O)/C(=C/c2cccs2)C1 (configuration not stated) |  | 39.8 µM (active)
18 | CCOC(=O)c1c(NC(=O)c2ccc(S(=O)(=O)N(C)CC3CCCO3)cc2)sc2c1CC(C)(C)NC2(C)C (configuration not stated) | 69.6% [at 102 µM] | 
19 | Cc1ccc(-c2cnc(C3CC3)o2)cc1S(=O)(=O)Nc1cccc(C)c1C | -9.84% [at 12.7 µM] | 
20 | CCCn1c(=O)c(C(=O)Nc2cc(C)ccn2)c(O)c2ccccc21 | -5.46% [at 0.501 µM] | 
21 | CC(NC(=O)C(=O)Nc1nccs1)c1ccccc1 (configuration not stated) |  | 50.1 µM (active)

Row | Compound | activity, negative = inhibition | Potency
22 | COc1cccc(C2=CC(=O)C[C@H](c3ccc(F)cc3)C2)c1OC | -9.38% [at 0.501 µM] | 
23 | C[C@H](NC(=O)c1ccccc1Cl)C(=O)OCC(=O)N1CCN(c2ccccc2)CC1 | -0.744% [at 12.7 µM] | 
24 | CCn1c2ccccc2c2nnc(SCC(=O)O)nc21 |  | 10 µM (active)
25 | COc1cc(C(=O)NCCS(=O)(=O)N2CCN(c3ccccc3)CC2)cc(OC)c1OC | -36.6% | 
26 | Cc1ccc(C(=O)Nc2ncccc2C)cc1S(=O)(=O)N1CCOCC1 | 22.2% [at 12.7 µM] | 
27 | CCNC(=O)c1cnn(-c2ccccc2)c1-c1ccccc1 | -1.29% [at 102 µM] | 
28 | Cc1ccc(C2C3=C(Nc4[nH]n(-c5ccccc5)c(=O)c42)c2ccccc2C3=O)cc1 (configuration not stated) |  | 3.16 µM (active)
29 | COc1ccc(NS(=O)(=O)c2ccc(NC(=S)NC(=O)CC(C)C)cc2)cc1 | -29.8% [at 12.7 µM] | 
30 | O=C(CN(CC1CCCO1)C(=O)CNS(=O)(=O)c1ccc(Cl)cc1)NCc1ccccc1 (configuration not stated) | 11.7% [at 102 µM] | 
31 | O=C(Nc1ncccc1O)c1ccc(C(=O)c2ccccc2)cc1 | -9.21% [at 0.501 µM] | 
32 | O=C(CCc1nc(-c2ccccc2)no1)Nc1cccc(C(=O)NC2CC2)c1 | -5.9% [at 12.7 µM] | 
33 | Cc1ccc(-c2noc(CSc3nnc(-c4ccc(Cl)cc4)n3C)n2)cc1 | 1.74% | 
34 | COC(=O)c1c(C)oc2ccc(N(C(=O)Oc3ccccc3)S(=O)(=O)c3ccccc3)cc12 | -0.954% | 
35 | Cc1ccc(NC(=O)c2csc3c2CCCC3)cc1 | 1.14% [at 102 µM] | 
36 | CC(=O)NC(=S)NNC(=O)c1ccc(Br)cc1 |  | 8.91 µM (active)
37 | Cn1nccc1C(=O)NC1CCCc2c1cnn2-c1ccc(F)cc1F (configuration not stated) |  | 79.4 µM (active)
38 | Cn1c(=O)[nH]c(=O)c2c1[nH]c(=S)n2Cc1ccccc1 | -14.7% [at 2.33 µM] | 
39 | O=C(/C=C/c1ccccc1[N+](=O)[O-])OCC(=O)N1CCCC1 | 11.7% [at 12.7 µM] | 
40 | N#Cc1c(N)n(CCOC(=O)c2ccc(Cl)cc2)c2nc3ccccc3nc12 | -6.78% | 
41 | O=C(Nc1nnc(SCc2c(Cl)cccc2Cl)s1)C1CCCO1 (configuration not stated) | 47.8% [at 12.7 µM] | 
42 | O=C1C=C(c2cccc(Br)c2)C[C@@H](c2ccc(F)cc2)C1 | -5.82% [at 0.501 µM] | 

Row | Compound | activity, negative = inhibition | Potency
43 | Cc1cc(C(=O)NNC(=O)c2ccccc2O)c(C)o1 | 72.2% [at 12.7 µM] | 
44 | Cc1ccc(S(=O)(=O)N2CC(O)C[C@H]2C(=O)OCC(=O)Nc2ccc(N3CCOCC3)cc2)cc1C (some centres not stated) |  | 50.1 µM (active)
45 | Cc1ccc2sc(N(Cc3cccnc3)C(=O)C3COc4ccccc4O3)nc2c1C (configuration not stated) | -4.67% | 
46 | O=C(c1cc(-c2ccc(Cl)cc2)on1)N1CCN(c2ccccc2)CC1 | -4.11% | 
47 | Cn1c(=O)c2c(nc(Oc3ccc(C#N)cc3)n2Cc2ccc(Cl)cc2Cl)n(C)c1=O | 26.9% | 
48 | CC(C)(C)OC(=O)NCCCCCC(=O)N/N=C/c1coc2ccccc2c1=O | -6.59% [at 102 µM] | 
49 | O=C(NNC(=O)C1CCC1)c1ccccc1 | 24.7% [at 12.7 µM] | 
50 | Cc1cc(C)c(NC(=O)CCc2c(C)nc3c(c(C)nn3C(C)(C)C)c2C)c(C)c1 | -0.258% | 
51 | Cc1ccc(-c2n[nH]c(=S)n2/N=C/c2cc3c(cc2[N+](=O)[O-])OCO3)cc1 |  | 1.26 µM (active)
52 | CCCCOc1ccc(NC(=O)c2cc3c(n(-c4ccc(Cl)cc4)c2=O)CCCC3=O)cc1 | 30.4% | 
53 | CCC(C)(C)c1ccc(OCC(=O)N(C)C)c(C(C)(C)CC)c1 | 90% [at 102 µM] | 
54 | O=C(NCc1ccco1)C(=O)c1cn(CC(=O)N2CCCCCC2)c2ccccc12 |  | 50.1 µM (active)
55 | COc1cc2cc(CN(CCN3CCCC3)C(=O)Nc3ccccc3Cl)c(=O)[nH]c2cc1OC |  | 50.1 µM (active)
56 | COc1ccc(CCNC(=O)CCCCCNC(=O)N2CCn3c2nc2ccccc23)cc1OC | 50.3% [at 102 µM] | 
57 | COc1ccc(-c2onc(C)c2C)cc1S(=O)(=O)NCc1cccs1 | 1.71% | 
58 | CCOc1ccccc1C(=O)NCC(c1ccc(N(C)C)cc1)N1CCCC1 (configuration not stated) | 2.29% [at 12.7 µM] | 
59 | N#Cc1nc(/C=C/c2ccc(F)cc2)oc1NCc1ccc(F)cc1 | -28.7% | 
60 | Fc1ccc(-n2ncc3c(Nc4ccc(Oc5ccccc5)cc4)ncnc32)cc1 | -1.42% | 
61 | C/C(=N\NS(=O)(=O)c1cccc([N+](=O)[O-])c1)c1cc2ccccc2o1 |  | 12.6 µM (active)
62 | CN(C)CCNC(=O)c1[nH]nc2c1CCc1ccccc1-2 |  | 44.7 µM (active)
